# Source: PubChem BioAssay
# An excerpt weighted towards active compounds, which were near 3.2% of everything screened.
# TR SRC2 fluor cs – counter-screen for TRb-SRC2 inhibitors: fluorescence interference; Potency, µM (titrated, usually from 106 µM), for the others: at the top dose fluorescence change, negative = quenching; TRb/SRC2 Texas Red total fluorescence interference; 280,000 tested, 0.29% active; AID 1479; active = well fitted curve in either direction with a large enough effect; inconclusive = small, poorly fitted or top-dose-only effect
#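 Human TRb ligand-binding domain at 0.6 uM with 20 nM Texas Red SRC2 peptide in Tris buffer containing 1 uM T3 and 5% DMSO, incubated with compound 5 h at ambient temperature. Total fluorescence (555/632 nm) calculated as parallel + 2 × perpendicular.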
# Tau ThT inhib – tau fibrillization inhibition (ThT binding); P10636; recombinant tau K18 P301L, heparin-induced fibrillization, ThT fluorescence; Potency, µM (highest dose often 57.4 µM), inactives show at the top dose activity, negative = inhibition, actives largely listed as inhibitors; 270,000 tested, 2.1% active; also: nearly all actives have a fitted effect of over 55% in size
# Target sequence (P10636 561-689 P618L limits assumed): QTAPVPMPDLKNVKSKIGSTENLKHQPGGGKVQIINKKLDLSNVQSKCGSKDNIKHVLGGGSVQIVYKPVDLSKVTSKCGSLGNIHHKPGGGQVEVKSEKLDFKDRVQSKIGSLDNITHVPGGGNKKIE
#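 Heparin-induced (20 uM) aggregation of recombinant human K18 P301L tau, 15 uM unlabeled with 0.24 uM labeled, pH 7 acetate buffer, 6 hr at 37 C with compound. Fibrils quantified by 30 uM ThT fluorescence after 1 hr ambient incubation.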
# GoLoco inh red – RGS12 GoLoco-Gai1 interaction inhibition. AID 880. 230,000 tested, 0.44% active. P63096. Gai1:RGS12 GoLoco peptide FP, rhodamine, 10 min. Potency, µM (doses to about 61.6 µM), for the others: at the highest dose activity, negative = inhibition, hits mostly inhibitors; active = well fitted inhibition curve with a large enough effect, not every such curve was filed as active; inactive = no such curve, though single readings can be large or run the other way; also: nearly all actives have a fitted effect of over 30% in size
# TRb-SRC2 inh – disrupts binding of human TR beta to SRC2; P10828; Potency, µM (doses to about 106 µM), for the others: at the highest dose activity change, negative = inhibition, usual class: inhibitors; 280,000 tested, 0.065% active; TRbeta-SRC2 peptide binding, fluorescence polarization; receptor liganded with 1 µM T3; AID 1469;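 also: plate controls were bound peptide for no effect and peptide without receptor for full effect; nearly all actives have a fitted effect of over 50% in size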
# Target sequence (P10828 whole entry, looked up): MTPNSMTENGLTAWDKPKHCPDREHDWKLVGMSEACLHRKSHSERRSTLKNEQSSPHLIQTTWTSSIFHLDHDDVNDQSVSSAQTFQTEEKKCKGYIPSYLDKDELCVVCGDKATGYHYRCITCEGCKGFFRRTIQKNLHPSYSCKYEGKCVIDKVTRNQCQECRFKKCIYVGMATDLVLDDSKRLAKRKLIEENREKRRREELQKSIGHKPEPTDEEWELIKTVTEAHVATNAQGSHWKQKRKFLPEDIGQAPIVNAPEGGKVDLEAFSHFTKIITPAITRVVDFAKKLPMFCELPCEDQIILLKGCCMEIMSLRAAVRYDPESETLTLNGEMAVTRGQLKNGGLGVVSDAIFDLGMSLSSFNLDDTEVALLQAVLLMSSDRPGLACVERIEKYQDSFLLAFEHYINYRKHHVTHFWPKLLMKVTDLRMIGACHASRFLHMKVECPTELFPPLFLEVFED
#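 Each compound concentration gave % activity, normalized to unbound and bound Texas Red SRC2 controls, from polarization read after 5 hr ambient incubation with T3-loaded human TRb LBD.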
# Tau FP inhib – inhibitors of human tau fibril formation; K18 P301L tau heparin fibrillization, Alexa594 FP, 6 h; 280,000 tested, 0.39% active; P10636; Potency, µM (doses to about 57.7 µM), for inactives: top-dose activity, negative = inhibition, actives largely listed as inhibitors; also: nearly all actives have a fitted effect of over 55% in size
#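 FP of Alexa 594-tau after heparin (20 uM) induction. Substrate: human K18 P301L, 15 uM unlabeled, 0.24 uM labeled. Buffer 100 mM sodium acetate pH 7. 6 hr, 37 C.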
# Tau fluor cs – counter-screen for tau fibril formation inhibitors; tau K18 P301L (four-repeat tau fragment) Alexa594 fluorescence, heparin fibrillization; Potency, µM (top dose mostly 57.7 µM), inactives show top-dose activity change, negative = decrease; 280,000 tested, 0.93% active; also: nearly all actives have a fitted effect of over 55% in size
#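 Human K18 P301L tau (15 uM unlabeled plus 0.24 uM Alexa 594-labeled, final) in 100 mM sodium acetate pH 7 was mixed with compound and 20 uM heparin and incubated 6 hr at 37 C.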
# * hit, by the source's call; ? = inconclusive; . = no result shown; [ ] = another dose, or the depositor's remark. Unless noted, calls follow the shape of the dose curve; as a rule, active = well fitted curve in the direction sought with a large enough effect; inconclusive = small, poorly fitted or top-dose-only effect, or another doubt; inactive = no such curve, though single readings can be large; an effect the other way counts as inactive or inconclusive. Unless noted, % is scaled to controls: 0 for no effect and ±100 for the full control effect; potency is read from the fitted curve at half-maximal effect.
SMILES,TR SRC2 fluor cs,Tau ThT inhib,GoLoco inh red,TRb-SRC2 inh,Tau FP inhib,Tau fluor cs
N#Cc1ccccc1Sc1ccccc1N,-5%,8%,6%,-4%,5%,-3%
CCC1OC(=O)C[C@@H](O)[C@H](C)[C@@H](OC2OC(C)CC(N(C)C)C2O)[C@@H](CC=O)C[C@@H](C)C(=O)/C=C/[C@]2(C)OC2C1C (some centres not stated),-3%,.,.,8%,.,.
CCN(CC)S(=O)(=O)c1ccc(C(=O)NCCc2cc3c(OC)ccc(OC)c3[nH]c2=O)cc1,-1%,-28%,4%,-6%,11%,-14%
O=C(CNc1ccccc1)c1ccc([N+](=O)[O-])cc1,0%,14µM*,-12%,4%,?,?
O=C1c2cc(O)cc(O)c2OC[C@@H]1c1ccc(O)c(O)c1,-3%,.,.,0%,.,.
O=C1Nc2ccc([N+](=O)[O-])cc2OC1CCN1CCN(c2ccccc2)CC1 (configuration not stated),0%,10µM*,3%,-7%,1%,-23%
CNc1ccc(Br)cc(C(=O)/C=C/c2cc(OC)ccc2OC)c1=O,2%,10µM*,32%,-18%,?,?
COc1cccc2cc(C(=O)Nc3ccc(C)cc3)c(=O)oc12,5%,-10%,.,5%,2%,2%
CCN(CC)S(=O)(=O)c1cc([N+](=O)[O-])ccc1NNC(=O)Nc1ccc(Cl)c(Cl)c1,0%,-22%,-7%,-21%,?,7.1µM*[quencher]
COc1ccc(Nc2nc(-c3ccc(C)cc3)nc3ccccc23)c(OC)c1,-3%,?,.,3%,-1%,7.9µM*[quencher]
Cc1ccc(C)c(NC(=O)CS(=O)(=O)c2c[nH]c3ccccc23)c1,-2%,-8%,5%,-10%,-1%,-9%
CCC(C)C(=O)Nc1nc(C)c(-c2csc(Nc3cc(OC)ccc3OC)n2)s1 (configuration not stated),-4%,?,9%,3%,?,14µM*[quencher]
Cc1cc(NS(=O)(=O)c2ccc(Nc3nc(-c4sc(NC(=O)c5ccccc5)nc4C)cs3)cc2)no1,-27%,20µM*,5%,-5%,11%,16µM*[quencher]
COCc1[nH]nc2c1C(c1ccc(OC)c(OC)c1)C(C#N)=C(N)O2 (configuration not stated),0%,-7%,4%,-11%,-4%,-3%
OCCN[C@@H]1c2cc(Cl)ccc2-c2c(Cl)cc(Cl)cc21,.,.,-2%[14.2 µM],.,.,.
Cc1noc(C)c1-c1nc(Nc2ccc(F)cc2)c2ccccc2n1,.,.,10µM*,.,.,.
O=C(O)c1cccc(N/N=C/c2cc(Br)cc(Br)c2O)c1,-18%,11µM*,-3%,-4%,?,18µM*[quencher]
Cc1ccc(C)c(N=Nc2ccc(O)c3ncccc23)c1,1%,?,-1%,-7%,15%,-26%
Cc1ccc(N2CCN(c3c(CN4CCCC4)c(=O)oc4ccccc34)CC2)c(C)c1,-3%,-14%,.,2%,0%,-12%
C=C1CCN(C(Cc2ccccc2)C(=O)NCc2ccc(Cl)cc2)S(=O)(=O)c2ccccc21 (configuration not stated),-3%,.,.,0%,.,.
Cc1c2cnccc2c(C)c2c1c1ccccc1n2CCOC(=O)c1ccccc1,.,.,5%[14.2 µM],.,.,.
CC1(C)Cc2c(sc3[nH]c(=S)n(Cc4ccco4)c(=O)c23)CO1,-15%,28µM*,53%,3%,?,-26%
CC(CNc1ccccc1O)C(=O)O (configuration not stated),-9%,28µM*,-4%,-6%,?,?
CCC1=NN2C(=N)/C(=C\c3ccc(OCc4cc(=O)n5nc(CC)sc5n4)c(OC)c3)C(=O)N=C2S1,-2%,11µM*,10%,4%,-11%,-22%
O=C(Nc1ccc(N2CCOCC2)cc1)c1cc2c(s1)CCCCC2,-2%,10µM*,18%,-6%,8%,?
SMILES,TR SRC2 fluor cs,Tau ThT inhib,GoLoco inh red,TRb-SRC2 inh,Tau FP inhib,Tau fluor cs
COc1ccc2c(c1)-c1nc(/N=C/c3ccc(O)cc3)sc1CC2,-6%,28µM*,-10%,0%,?,?
CCOC(=O)c1c(N)sc2c(OC)c(Br)ccc12,0%,?,6%,-10%,6%,25µM*[quencher]
CC(=O)C1=C(C)NC(SCC(=O)c2ccc(C)cc2)=C(C#N)C1c1ccco1 (configuration not stated),-2%,16µM*,31%,-5%,?,14µM*[quencher]
COc1ccccc1NC(=O)c1sc2ncn(Cc3cccc4ccccc34)c(=O)c2c1C,0.89µM*[quencher],-5%,39%,?,14%,-5%
Cc1ccc(NC(=O)CN2C(=O)COc3ccc(S(=O)(=O)N4CCCCC4)cc32)cc1N(C)C,-1%,1%,.,3%,3%,-22%
CCN(Cc1ccccc1)C(=O)c1cc2c(s1)-c1c(C)cccc1OC2,0%,-10%,.,0%,6%,-11%
CC[C@@H]1C(c2cccc(C)c2)=NN(c2ccccc2)[C@H]1C(=O)N1CCOC1=O,-2%,-10%[81.4 µM],6%[88.7 µM],0%,17%[81.3 µM],?
Cn1c(SCc2ccc(C(F)(F)F)cc2)nc2c([nH]c3ccccc32)c1=O,-3%,-3%,.,-5%,-8%,-14%
NC(N)=Nc1ccc(-c2ccc(N=C(N)N)cc2)cc1,.,.,-4%[14.2 µM],.,.,.
CC(NC(=O)Cn1c(=O)oc2cc(S(=O)(=O)NCc3ccccc3)ccc21)c1ccccc1 (configuration not stated),-11%,5%,.,6%,-11%,-5%
CO[C@H]1COC(=O)C/C=C\[C@@H](C)[C@H](OC)COC(=O)CCC[C@@H]1C,1%[11.2 µM],-3%[11.5 µM],.,2%[11.2 µM],3%[11.6 µM],-6%[11.6 µM]
